Reference: PubChem BioAssay (NCI)
About 79,000 compounds went through this panel and 15% of them were active in at least one assay; those are over-represented in the sample as a whole. Unmarked numbers belong to inactive results. Activity calls are given as the source filed them. No stated cut-off is given here; in the data, active means growth inhibition above about 70%; inactive means the rest.

Assays:
[1] = NCI Yeast Anticancer Drug Screen. Data for the rad50 strain (AID 155);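 further: 0% = growth of vehicle-only cultures of the same strain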; settings: S. cerevisiae rad50 strain growth inhibition, active compounds read high
Outline: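 A DNA repair-deficient yeast mutant serves as the test organism; compound-induced growth inhibition is calculated against vehicle-treated cells.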

[2] = NCI Yeast Anticancer Drug Screen. Data for the mec2-1 strain (AID 157); settings: S. cerevisiae mec2-1 strain, active compounds read high
Outline: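 Mutant yeast (mec2-1) grown with compound; growth inhibition relative to vehicle control reported.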

[3] = NCI Yeast Anticancer Drug Screen. Data for the sgs1 mgt1 strain (AID 161);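 further: 0% = growth of cultures given vehicle only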; settings: S. cerevisiae sgs1 mgt1 strain, active compounds read high
Outline: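 This yeast growth screen uses a strain with defined DNA-repair lesions; compound-treated growth is compared with vehicle-treated growth.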

[4] = NCI Yeast Anticancer Drug Screen. Data for the cln2 rad14 strain (AID 165);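 further: 0% = growth equal to vehicle treated cultures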; settings: S. cerevisiae cln2 rad14 strain, active compounds read high
Outline: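 Readout is yeast growth inhibition versus vehicle-treated controls, using a strain with cln2 and rad14 alterations exposed to compound.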

[5] = NCI Yeast Anticancer Drug Screen. Data for the bub3 strain (AID 167); settings: S. cerevisiae bub3 mutant strain, active compounds read high
Outline: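 Inhibition values come from growth of compound-treated mutant yeast normalised to vehicle-treated controls.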

[6] = NCI Yeast Anticancer Drug Screen. Data for the mlh1 rad18 strain (AID 175); settings: S. cerevisiae mlh1 rad18 strain growth inhibition, active compounds read high
Outline: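 Genetically defined yeast (DNA repair-deficient) exposed to compounds; growth inhibition determined relative to vehicle.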

[7] = at 5.0 µM (retest, dose inferred, filed as 0.5)
[8] = at 50.0 µM (retest, dose inferred, filed as 5.0)

SMILES	growth inhibition [1, 7]	growth inhibition [1, 8]	growth inhibition ([1]; at 50.0 µM)	growth inhibition [2, 7]	growth inhibition [2, 8]	growth inhibition ([2]; at 50.0 µM)	growth inhibition [3, 7]	growth inhibition [3, 8]	growth inhibition ([3]; at 50.0 µM)	growth inhibition [4, 7]	growth inhibition [4, 8]	growth inhibition ([4]; at 50.0 µM)	growth inhibition [5, 7]	growth inhibition [5, 8]	growth inhibition ([5]; at 50.0 µM)	growth inhibition [6, 7]	growth inhibition [6, 8]	growth inhibition ([6]; at 50.0 µM)
O=C(O)/C=C/C(=O)NNc1nc2ccccc2s1	-4%	-1%	23.1%	-9%	2%	-5.25%	0%	-25%	50.3%	-25%	1%	23.1%	-31%	-21%	-13.2%	-7%	20%	70.2% (active)
CN(C)CCOC1OCN(C)CC1(C)C (configuration not stated)	0%	-12%	4.55%	0%	-7%	7.2%	-1%	-8%	-0.9%	1%	-15%	36.1%	-2%	-3%	-3.75%	2%	-12%	-1.05%
Cc1cc(Cl)cc2c1NC(=O)C2(O)C(C)C(=O)c1ccc(Cl)cc1 (configuration not stated)	-2%	63%	99.4% (active)	-1%	71% (active)	98.5% (active)	11%	77% (active)	99.5% (active)	-1%	99% (active)	99.1% (active)	-4%	99% (active)	99.5% (active)	-5%	77% (active)	98.8% (active)
CC/C(=C(/CC)c1ccc([O-])cc1)c1ccc([O-])cc1.CC/C(=C(\CC)c1ccc([O-])cc1)c1ccc([O-])cc1.O=C([CH-]C(=O)c1ccccc1)c1ccccc1.O=C([CH-]C(=O)c1ccccc1)c1ccccc1.O=C([CH-]C(=O)c1ccccc1)c1ccccc1.O=C([CH-]C(=O)c1ccccc1)c1ccccc1.[Ti+4].[Ti+4]	84% (active)	96% (active)	77.3% (active)	97% (active)	97% (active)	84% (active)	97% (active)	96% (active)	84.4% (active)	94% (active)	96% (active)	80% (active)	98% (active)	88% (active)	60.9%	94% (active)	93% (active)	80% (active)
CN(C)C=NCCNc1ccc([N+](=O)[O-])cn1	-154%	-166%	4.4%	-49%	-57%	4.2%	-62%	-66%	-6.6%	-46%	-59%	24.5%	-70%	-77%	19.8%	-139%	-120%	3.6%
C=CCC1(OC(C)=O)CC2C(=O)C(=O)C(C1)N2OC(=O)c1ccccc1 (configuration not stated)	20%	95% (active)	99% (active)	13%	96% (active)	99.1% (active)	22%	99% (active)	99.3% (active)	9%	94% (active)	98.3% (active)	-1%	93% (active)	98% (active)	10%	98% (active)	98.7% (active)
COc1ccccc1Nc1nc(SC)ncc1SC	-4%	91% (active)	95.1% (active)	-12%	75% (active)	96.4% (active)	-5%	69%	94% (active)	-8%	30%	41.9%	1%	93% (active)	98% (active)	-6%	82% (active)	92.2% (active)
COc1ccc(/C(C#N)=C(/N)SCc2ccccc2Cl)cc1	-3%	14%	90.9% (active)	-2%	14%	64.9%	10%	36%	97.2% (active)	-7%	15%	66.8%	3%	49%	83.5% (active)	-1%	34%	90% (active)
CCCCCCCCc1cc[n+](C2=C([O-])c3ccccc3C(=O)C2=O)cc1	99% (active)	97% (active)	98.8% (active)	100% (active)	93% (active)	98.2% (active)	100% (active)	98% (active)	99% (active)	99% (active)	95% (active)	98.5% (active)	99% (active)	99% (active)	98.8% (active)	100% (active)	99% (active)	98.2% (active)
